From PubChem BioAssay (EPA / NIEHS) come the findings set out here.

The source made the active and inactive calls. The calls were made as follows: active = hit-call score of the fitted dose curve at least 0.9, where 1 is the maximum; inactive = score below 0.9.

The assay is described as follows: CCTE_Padilla_ZF_Score.Edema: CCTE's 144 Hour Post-fertilization zebrafish Assay Score for Edema Malformation, Padilla Lab (AID 2284406). As to the method:
CCTE_Padilla_ZF_Phenotype_Score is a whole embryo, multiplexed assay using zebrafish ova exposed for 144 hours post fertilization on a 96-well plate.CCTE_Padilla_ZF_Score.Edema is one of one assay component(s) measured or calculated from the CCTE_Padilla_ZF_Phenotype_Score assay. It is designed to make measurements of zebrafish development as detected with brightfield microscopy of developing zebrafish embryos.Data from the assay component CCTE_Padilla_ZF_Score.Edema was analyzed into 1 assay endpoints. This assay endpoint, CCTE_Padilla_ZF_Score.Edema, was analyzed in the positive analysis fitting direction relative to DMSO as the negative control and baseline of activity. Using a type of viability reporter, gain-of-signal activity can be used to understand changes in developmentals as they relate to the whole embryo. To generalize the intended target to other relatable targets, this assay endpoint is annotated to the zebrafish development intended target family, where the subfamily is embryonic edema.
Zebrafish husbandry: Wild type adult zebrafish (Danio rerio; undefined outbred stock obtained from Aquatic Research Organisms, Hampton, NH, 03842) were housed in an AAALAC-approved animal facility at 28C with a 14:10 h light: dark cycle (lights on at 08:30 h). Adult fish (2-3 females per male; density = 15-20 adults per tank) were kept in one of several 9-liter (L) flow-through colony tanks (Aquaneering Inc., San Diego, CA). All adults in a colony tank were placed in a 2 L (static) breeding tank (Aquatic Habitats, Apopka, FL) one hour prior to light onset. Typically, adults from two to three colony tanks were mated on the same day. Two hours after light onset the adults were returned to the colony tank. All embryos were gathered from each breeder tank, pooled, and placed in a 28C water bath for 2 h, followed by two washes with 0.06% bleach (v/v) in 10% Hanks' Balanced Salt Solution (13.7 mM NaCl 0.54 mM KCl, 25 uM Na2HPO4, 130 uM CaCl2 100 um MgSO4 and 420 um NaHCO3,), hereafter referred to as Hanks' solution, for 5 min in order to remove any residual bacteria or fungi. Immediately following washing, the embryos were examined, and healthy embryos were separated from dead or unfertilized eggs and moved into fresh Hanks'. Chemical exposures: Zebrafish embryos were exposed in 96-well plates. Between 6- and 8-hours post fertilization (hpf), healthy embryos (with chorions) were transferred, one embryo per well, into 96 well (0.5 mL) microtiter plates (Cell Culture-Treated, Flat-Bottom Microplate 96 well [Corning Costar, Kennebunk, ME; Cat 09-761-145]) filled with 200 uL of Hanks' solution. A random number generator was used to assign the order in which the rows of embryos were plated in 96 well plates each week. After plating, the embryos were dosed with 0.8 uL of the chemical dosing solution then immediately sealed with AlumaSeal II (Excel Scientific Inc, Victorville, CA) to prevent volatilization of the chemicals, and then placed in a leakproof secondary container. These containers were placed in an incubator maintained on a 14:10 h light: dark cycle at 26C for rearing. On 5 dpf, live larvae were gently moved out of the plate with test chemicals and into a new 96 well mesh plate (Millipore Corp., Bedford, MA) with just the Hanks' solution. Once within the mesh well plate, the animals were rinsed with 400 uL of fresh Hanks' three times, and then the plates were covered with a non-adhesive material (Microseal A, BioRad, Hercules, CA), plate lid added, and then plate sides wrapped in Parafilm (PM992, Bermis Company, Neenah, WI), and returned to the incubator. This rinse on 5 dpf was conducted to lessen the possible exposure of the human assessors to the chemicals during detailed examination of each larva at 6 dpf.Larval assessments: On 6 dpf between 8 and 10 AM, two individual assessors, blinded to the chemical treatments, independently examined each larva for mortality, hatching status, and malformations using an Olympus SZH10 stereo microscope. […]
On to `CCOC(=O)CC(=O)C(F)(F)C(F)(F)F`, for which the result was inactive.

For `CCN(CCO)S(=O)(=O)C(F)(F)C(F)(F)C(F)(F)C(F)(F)C(F)(F)C(F)(F)C(F)(F)C(F)(F)F`, the outcome was inactive.

Regarding `NC(O)(C(F)(F)F)C(F)(F)F`, the outcome was inactive.

Turning to `NC(=O)C(F)(F)C(F)(F)C(F)(F)C(F)(F)C(F)(F)C(F)(F)C(F)(F)F`, the call was inactive.

Regarding `C=CC(=O)OCC(F)(F)C(F)(F)C(F)(F)COC(=O)C=C`, the result was inactive.

Consider `OCC(O)CC(F)(F)C(F)(F)C(F)(F)C(F)(F)F` (stereo not given), for which the molecule was called inactive.

For the molecule `C=CC(=O)OCC(F)(F)C(F)(F)C(F)(F)C(F)(F)C(F)(F)C(F)(F)C(F)(F)C(F)F`, the molecule was classed as inactive.

Regarding `O=C(O)C(F)(F)C(F)(F)C(F)(F)C(=O)O`, the molecule was called inactive.

In the case of `O=C(O)CCC(F)(F)C(F)(F)C(F)(F)C(F)(F)C(F)(F)C(F)(F)C(F)(F)F`, the molecule was called inactive.

Usually AC50 stands for the concentration giving half of the maximal activity seen. Take `OCCCCC(F)(F)C(F)(F)C(F)(F)C(F)(F)F`: the half-maximal activity concentration (AC50) is 29.2 µM (active).

Consider `O=C(O)CCC(F)(F)C(F)(F)C(F)(F)F`, for which the molecule was classed as inactive.

With `O=C(F)C1(F)C(F)(F)C(F)(F)C(F)(F)C(F)(F)C1(F)F`, the result was inactive.

Consider `FC(F)(F)C(F)(F)C(F)(F)CC1CO1` (stereo not given), for which the call was inactive.

Turning to `OC(O)C(F)(F)C(F)(F)F`, the molecule was called inactive.

On to `C[Si](Cl)(Cl)CCC(F)(F)C(F)(F)C(F)(F)C(F)(F)C(F)(F)C(F)(F)F`, for which the call was inactive.

For the molecule `O=C(O)C(F)(F)C(F)(F)C(F)(F)C(F)(F)C(F)(F)C(F)(F)C(F)F`, the result was inactive.

As for `NS(=O)(=O)C(F)(F)C(F)(F)C(F)(F)C(F)(F)C(F)(F)C(F)(F)F`, the AC50 was 2.27 µM (active).

For the molecule `O=S(=O)(OCC(F)(F)F)C(F)(F)C(F)(F)C(F)(F)C(F)(F)F`, the concentration at half-maximal activity (AC50) is 34.1 µM (active).

Regarding `OCCCC(F)(F)C(F)(F)C(F)(F)C(F)(F)C(F)(F)C(F)(F)C(F)(F)C(F)(F)F`, the molecule was classed as inactive.

For the molecule `O=C(Cl)C(F)(F)C(F)(F)C(F)(F)C(F)(F)C(F)(F)C(F)(F)C(F)(F)F`, the half-maximal activity concentration (AC50) was 86.8 µM (active).

Take `COC(F)(C(F)F)C(F)(F)F` (stereo not given): the molecule was called inactive.

Consider `NCC(F)(F)C(F)(F)C(F)(F)C(F)(F)C(F)(F)C(F)(F)F`, for which the concentration at half-maximal activity (AC50) was 75.3 µM (active).

With `C=CC(=O)OCCC(F)(F)C(F)(F)C(F)(F)C(F)(F)F`, the outcome was inactive.

With `CN(C(=O)C(F)(F)C(F)(F)C(F)(F)F)[Si](C)(C)C`, the result was inactive.

On to `CNS(=O)(=O)C(F)(F)C(F)(F)C(F)(F)C(F)(F)C(F)(F)C(F)(F)C(F)(F)C(F)(F)F`, for which the AC50 is 20.7 µM (active).

Consider `NCC(F)(F)C(F)(F)C(F)(F)C(F)(F)C(F)(F)C(F)(F)C(F)(F)C(F)(F)F`, for which the molecule was called inactive.

In the case of `O=C(O)C(F)(F)C(F)(F)C(F)(F)OC(F)(C(F)(F)F)C(F)(F)F`, the molecule was called inactive.

Turning to `O=S(=O)(O)CCC(F)(F)C(F)(F)C(F)(F)C(F)(F)F`, the call was inactive.

Take `O=S(=O)(Cl)C(F)(F)C(F)(F)C(F)(F)C(F)(F)C(F)(F)C(F)(F)C(F)(F)C(F)(F)F`: the AC50 is 33.5 µM (active).

On to `OCC(O)CC(F)(F)C(F)(F)C(F)(F)C(F)(F)C(F)(F)C(F)(F)C(F)(F)C(F)(F)F` (stereo not given), for which the AC50 is 9.75 µM (active).

As for `C=C(C)C(=O)OCC(F)(F)C(F)(F)C(F)(F)C(F)F`, the call was inactive.

As for `O=C(O)C(F)(F)C(F)(F)C(F)(F)OC(F)(F)F`, the molecule was classed as inactive.

For the molecule `OCC(F)(F)C(F)(F)C(F)(F)C(F)(F)C(F)(F)C(F)(F)C(F)(F)C(F)(F)CO`, the result was inactive.

As to `NC(=O)C(F)(F)C(F)(F)C(F)(F)C(F)(F)C(N)=O`, the outcome was inactive.

As for `CO[Si](C)(CCC(F)(F)C(F)(F)C(F)(F)C(F)(F)C(F)(F)C(F)(F)F)OC`, the call was inactive.

`O=S(=O)(O)CCC(F)(F)C(F)(F)C(F)(F)C(F)(F)C(F)(F)C(F)(F)C(F)(F)C(F)(F)F`: the molecule was classed as inactive.

For the molecule `FC(F)(F)C(F)(F)C(F)(F)C(F)(F)C(F)(F)C(F)(F)C(F)(F)CCI`, the result was inactive.

Consider `OCC(F)(F)C(F)(F)C(F)(F)CO`, for which the call was inactive.

As for `NC(=O)C(F)(F)C(F)(F)C(F)(F)C(F)F`, the outcome was inactive.

With `NC(=O)C(F)(F)C(F)(F)C(F)(F)F`, the outcome was inactive.
